Measurements published in PMC12136788.
Positions count from the first letter of the chain named. Over roughly 24,000 sequences, “enrichment r” has its median near 0.99; the highest 2% begin near 3.7. The full list was thinned out, with the highest values kept by preference.

T1: UNK ZnF1-3 (human, UniProt Q9C0B0 31-174)
T1 sequence: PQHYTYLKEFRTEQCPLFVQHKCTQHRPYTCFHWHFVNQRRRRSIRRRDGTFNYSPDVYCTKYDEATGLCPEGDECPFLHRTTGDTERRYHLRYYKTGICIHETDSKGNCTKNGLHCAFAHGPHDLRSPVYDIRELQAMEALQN

B1: chr4:109959894:109959895:-_ENSMUSG00000028546_ENSMUST00000106598|mus_mus|FALSE|FALSE (ssRNA)
RNA: GGGAGUUCUACAGUCCGACGAUCGCUUCGACUCUUCUCUUAAAAUUUGCAAAGGUUUCAGAAUAUACUUAAAAAUGACUACUAUUGUUUUAUAUAUAUAUAUAUUAAAGAUCCACAGACCACAGUGUGGAUGAUUGUAAAGUACAACAGAGGAUUGAGCAUCA
B2: chr4:109959894:109959895:-_ENSMUSG00000028546_ENSMUST00000106598|mus_mus|motif|central (ssRNA)
RNA: B1 RNA with U79G, A80G, U82G, A83G
B3: 72560208_72560328_3170_3pUTR_ENSMUSG00000056429_ENSMUST00000070524|mouse|control|control (ssRNA)
RNA: GGGAGUUCUACAGUCCGACGAUCUCCUAAAAAUUAGCGGAGAGUAUACCUAGAUAAUUUCUUUAAAAAAAAAAAAGUGGACUUCUGUGAUGAUAAAAAUGUUUUUAGUUUAUAGUGUGGAGUUUUCAGAUGAUUAGAGAAAGUCAACAGAGGAUUGAGCAUCA
B4: chr1:60041781:60041782:+_ENSMUSG00000041040_ENSMUST00000036540|mus_hu|mus_mus_mus_hu_False|38_58 (ssRNA)
RNA: GGGAGUUCUACAGUCCGACGAUCAAGUUUACAAUAGUAAAGUAAAUGCAGUAGUGGCAAAUUUUCUUUUAUUUUCCUUCCUAAAAGAAAAUCUUUAGAUCUCAGUUCUAGUCUUGGACAUAGUGAAAGCUAUAAAUUCUGACUCAACAGAGGAUUGAGCAUCA
B5: chr22:28376736:28376737:-_ENSG00000100154_ENST00000397906|hu_hu|FALSE|FALSE (ssRNA)
RNA: GGGAGUUCUACAGUCCGACGAUCAUUUUAGAAUUACCUAAAAGAUACUUACUUAUCUAAAUUCUCCAACUAAACUCAGUACUAAUACGACUUUCAGCAUUUCCUUUCUUUAUAAAAUAAAUUAAUGGUUACCCCUAACUAGAUCAACAGAGGAUUGAGCAUCA
B6: chr2:23028566:23028567:+_ENSMUSG00000026775_ENSMUST00000028117|mus_mus|FALSE|FALSE (ssRNA)
RNA: GGGAGUUCUACAGUCCGACGAUCGGUCUUCUGUGUAAGAGCUUGAGCUUUGAGAAAACCCUCUGCAAAACCAGUUUUAAAUGCAUCUUGGUGAGCUUCAGGUAUGUUUUUAGUUUUCAUAAGUUUGUCCAAACUCUCAAGAUCCAACAGAGGAUUGAGCAUCA
B7: chr2:179803060:179803061:+_ENSMUSG00000039086_ENSMUST00000041126|mus_mus|FALSE|FALSE (ssRNA)
RNA: GGGAGUUCUACAGUCCGACGAUCAUGUAAAAAAAAAAAAAAUCACCCAAUUCUCACUGUAUAAAACUUGUCCUUUUCAUUUGAAAGAACGUAAUAAAGUUAUUUGGAUUCAUUAAAAAUGCAGUGUGGAUUUCAGACUUCCCUCAACAGAGGAUUGAGCAUCA
B8: chr19:15271055:15271056:-_ENSG00000074181_ENST00000263388|hu_mus|motif|central (ssRNA)
RNA: GGGAGUUCUACAGUCCGACGAUCAUAUAUAUUUUGUAAAAAAUAAUAAUAAUAAUAAGUUUGUUUAAAUGAAUUUGUCUCGGUACAAAAUGUAAAAAAGAAAAAAAUAAUAACUCACUCUUGUCAGAGUGUGAGACAAUGAGACAACAGAGGAUUGAGCAUCA
B9: chr18:25531195:25531196:-_ENSG00000170558_ENST00000399380|hu_mus|motif|central (ssRNA)
RNA: GGGAGUUCUACAGUCCGACGAUCCUUUUUUUUUUUUUGUGUGUAAUUUUUUUGGUACAAAUUAUGUAAAACACUUGUGCGGAGAACUUUUACCCCUCCCCAAAACGAAACAAACAAAAAGAAAAUAAAAAAAUUUAAAAAAAACAACAGAGGAUUGAGCAUCA
B10: chr7:141450121:141450122:+_ENSG00000106028_ENST00000265304|hu_mus|hu_hu_hu_mus_True|8_98 (ssRNA)
RNA: GGGAGUUCUACAGUCCGACGAUCUCAUCCGUUCUAUUCCUUCUCUUUUGUCUGGUCACUCAGAAAUAUAAUGUUAUCAGCUAUGAUUGUUGUUGCUUGCCGCCUCACAUUGUUUUUAUCCAUGUACUCACCAUAGUCCACUUUCAACAGAGGAUUGAGCAUCA
B11: chr4:17845017:17845018:+_ENSG00000109805_ENST00000514176|hu_mus|hu_hu_hu_mus_False|48_108 (ssRNA)
RNA: GGGAGUUCUACAGUCCGACGAUCGCUUCCUAACUUAGUAUCUUCAUUAAGGAACUCUGCAAGGUUAAGUUUACUUUUCUGUAGCGCGCGGUUUUGGGCUCGUCUGGGUAAUCUCAUCUUCAUUUCUGAUGGUGGUUCAUGAUCCAACAGAGGAUUGAGCAUCA
B12: chr8:67197462:67197463:-_ENSMUSG00000031604_ENSMUST00000034015|mus_mus|FALSE|FALSE (ssRNA)
RNA: GGGAGUUCUACAGUCCGACGAUCUCCGAACUGACCAGUGUAUGUAAAAGGCUUAAAAGGCAACGUCAACUUCAGCCUCCUAUGGCAUGAAGUGGUGAGUUGUACAUUAAUACUUCCUCCAGUUCCCGAAACCUUUUGGUGAGGCAACAGAGGAUUGAGCAUCA
B13: chr5:150025729:150025730:+_ENSMUSG00000041264_ENSMUST00000121416|mus_mus|FALSE|FALSE (ssRNA)
RNA: GGGAGUUCUACAGUCCGACGAUCCACGAAGGCUCUCUUCUGAUCUUCUUUCCGAGGCUGAUUCUGUGCUGACCUGGCUGCUACUGUUUUAGAAGACGCUGUGGUUUCUCGUUUUCUCAAAUUAGAUGCCUGAGAUUUACCAGGCAACAGAGGAUUGAGCAUCA
B14: chr8:87797514:87797515:-_ENSMUSG00000031696_ENSMUST00000034131|mus_hu|motif|central (ssRNA)
RNA: GGGAGUUCUACAGUCCGACGAUCAUUAUGGAAUCCACCUGGUCUUGAGAGACAAUUUCUGUGUUAUAAUCCAGAACAUUACGGAGCACAUAACAACUCAUGCUCUUUCUGGACUCGUAGUCAAAGUACUCAAAGAGUGGGUGACAACAGAGGAUUGAGCAUCA
B15: 107145582_107145702_897_CDS_ENSG00000125266_ENST00000245323|human|control|control (ssRNA)
RNA: GGGAGUUCUACAGUCCGACGAUCGAGCGACAGCGUGGUCGUGUGCUGCGGCGAGUGCUUCCUGUGUCUCCUCCGGUACUUCAGCAAGAGGACCACCAGCGUGAUGAUGAUGACGAUGAAGAUGAUGCAUCCUGAAGCAAUCCCCAACAGAGGAUUGAGCAUCA
B16: chr9:115598534:115598535:+_ENSG00000148158_ENST00000374232|hu_mus|FALSE|FALSE (ssRNA)
RNA: GGGAGUUCUACAGUCCGACGAUCCAGCUUAUAGCCUCCGGUGACGUGCUUGACUGACUCACCCACUCUGCUCAGCAAUGCUAUCCCUUGCUUCUUGUAGGCAUUCAGGUCCUUAGCAGUGAGGAACACAUUGAAGUGUUCAUUCAACAGAGGAUUGAGCAUCA
B17: chrX:165757501:165757502:-_ENSMUSG00000031352_ENSMUST00000112115|mus_hu|FALSE|FALSE (ssRNA)
RNA: GGGAGUUCUACAGUCCGACGAUCGCAGGAGCAGAUGGAGACAAACCCAUGGCUGGAAACAGUGUUGACUGUAAACAAUUUUAAAUUUCCACCUGCUCCAGCCCGUGGUCCCCAGACCAAACCGGCCGCGGCCAGCCUGCCCUUCAACAGAGGAUUGAGCAUCA
B18: chr10:33190432:33190433:-_ENSG00000150093_ENST00000302278|hu_mus|hu_hu_hu_mus_True|58_98 (ssRNA)
RNA: GGGAGUUCUACAGUCCGACGAUCUACAUUUUCCAAACCUGCACAUGAAUAAAACCCUGGCCACAGAGCCCCAAAACUACCUAACUGUGACUAAGAUGCUGCUGCUGUGAGCUUGGUGUUGCAAAAUCCGCCUGAGUAGGAUUCCAACAGAGGAUUGAGCAUCA
B19: 10529348_10532452_191_CDS_ENSG00000160049_ENST00000377038|human|control|control (ssRNA)
RNA: GGGAGUUCUACAGUCCGACGAUCCAGGGUGACUGGUGUCAGGGACUUAUCAAUGGCCAGAAUGUCACAGGCCUUGCUCCUCAGGUCUUCGAGGCAGGAGGCGGCCACGCCGUGCUGUUCGCGGCUGUAGUUGCGGCGCAGCAGCAACAGAGGAUUGAGCAUCA
B20: 105048333_105048453_1516_3pUTR_ENSG00000148798_ENST00000369849|human|control|control (ssRNA)
RNA: GGGAGUUCUACAGUCCGACGAUCAGCAUUAACUUUUUCAAAGCAAUGGAAUUAUAUUUUUUGGCUUGAAAUGGUGGUUUCUUCUAUAUUUGAUUUCUCGGUUUUCUUAGUAGAUAUUACUGUCUCCUCUAAUAUUUCUUCAAACAACAGAGGAUUGAGCAUCA
B21: chr4:125586161:125586162:-_ENSG00000151458_ENST00000504087|hu_hu|motif|central (ssRNA)
RNA: GGGAGUUCUACAGUCCGACGAUCUUGUGUAGUGGCAACAGCUGAUUUAUAAAAUUUAAAGAUUUUAAUUUCAAAAAUAUCGGUUAAGGAGUUUUAUAUUUGGAGGACAAUUUUUACUUUUUAAUGGAGCAGAAGCCAUUUUCACAACAGAGGAUUGAGCAUCA
B22: chr4:125586161:125586162:-_ENSG00000151458_ENST00000504087|hu_hu|FALSE|FALSE (ssRNA)
RNA: B21 RNA with G81U, G82A
B23: 24223610_24223730_1957_3pUTR_ENSG00000173960_ENST00000309033|human|control|control (ssRNA)
RNA: GGGAGUUCUACAGUCCGACGAUCUUUUGAAAGAAAAUAAAAUGGAAAGGGAAUAGGCUUUUUAGAAAGAUAAUUUUCUUUUAUUACAUUUUUAUAAAGUGUAGAAAUGUGAGUAGGCAGAUUAAUCUUGAUACUAUACUGAGCCAACAGAGGAUUGAGCAUCA
B24: chr12:86641468:86641469:-_ENSMUSG00000034290_ENSMUST00000040992|mus_mus|FALSE|FALSE (ssRNA)
RNA: GGGAGUUCUACAGUCCGACGAUCGCAAUAUUAAGAGAGAUAGCCAACCUUUUUUUUGGGGGGGGGGUUUGGUUAAAUGAAACAAUAUUAAUUUAGCUGUGUGUAGUACAGAGGAUAUGGUACUUAUCAAAGGAGCUGCUGUGGCAACAGAGGAUUGAGCAUCA
B25: chr1:60041781:60041782:+_ENSMUSG00000041040_ENSMUST00000036540|mus_hu|mus_mus_mus_hu_False|1_38 (ssRNA)
RNA: B4 RNA with C80A, U81C, U137G, U139C, G140A, A141C, C142U, U143G
B26: chr8:13147844:13147845:+_ENSMUSG00000031446_ENSMUST00000016680|mus_hu|FALSE|FALSE (ssRNA)
RNA: GGGAGUUCUACAGUCCGACGAUCUACAAUAUUAACAAUCUCUAGACACAACGAACUUAUAAGAAAAAAAAAAUAGAAAUCUGUUUGGUCUUUCUUAGACCACAUAUCAUGGAACUCAUAAAUGAAAAUUUUCAAAGAUAGAAACAACAGAGGAUUGAGCAUCA
B27: chrX:147030410:147030411:+_ENSG00000102081_ENST00000218200|hu_mus|FALSE|FALSE (ssRNA)
RNA: GGGAGUUCUACAGUCCGACGAUCACUUCAUGCCCUGUGCCAUCUUGCCUACUAUUUGUCUUUGGCCUAACAAAGUUUUCUAAAAUGGAGUAAGAAUUACGGAAAUGGUAGAGGAAAUAUAACUUCGGAAUUAUGUAGCUUAUUCAACAGAGGAUUGAGCAUCA

Target: T1, UNK ZnF1-3
Assay: nsRBNS (natural sequence RNA bind-n-seq); RBNS binding buffer (assumed for nsRBNS): 25 mM Tris pH 7.5, 150 mM KCl, 3 mM MgCl2, 0.01% Triton X-100, 500 ug/ml BSA, 20 U/ml SUPERase-In, 4 C; UNK is unkempt and MSI1 is Musashi-1; names of the RNAs are library labels; protein concentration not given here; high values mean tight binding

Binder | binding signal
B1 | 4.13 enrichment R
B2 | 3.36 enrichment R
B3 | 8.87 enrichment R
B4 | 0.462 enrichment R
B5 | 1.4 enrichment R
B6 | 1.2 enrichment R
B7 | 5.86 enrichment R
B8 | 11.3 enrichment R
B9 | 3.31 enrichment R
B10 | 0.398 enrichment R
B11 | 0.472 enrichment R
B12 | 0.838 enrichment R
B13 | 0.579 enrichment R
B14 | 0.988 enrichment R
B15 | 1.32 enrichment R
B16 | 0.557 enrichment R
B17 | 0.781 enrichment R
B18 | 1.55 enrichment R
B19 | 0.999 enrichment R
B20 | 4.33 enrichment R
B21 | 4.45 enrichment R
B22 | 4.35 enrichment R
B23 | 3.4 enrichment R
B24 | 3.28 enrichment R
B25 | 0.52 enrichment R
B26 | 3.59 enrichment R
B27 | 1.78 enrichment R
